Lmaj promast = Leishmania major promastigote growth inhibition; 9% of 200,000 active; AID 1063; Leishmania major promastigotes, resazurin fluorescence viability; inhibition, % at 10 µM; in the data active = inhibition above about 50%;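 note: promastigotes grown with compound for 44 hours at 28 °C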
WT yeast gro inh = growth inhibition of WT yeast, mitochondrial fusion screen; mitochondrial fusion phenotypic screen, WT strain; inhibition, % at 10 µM; 2.1% of 190,000 active; AID 1362; in the data active = inhibition above about 58%; tested in S. cerevisiae
CHOP inh = blocks CHOP induction under ER stress. CHO-K1 CHOP-promoter luciferase, tunicamycin-induced, 15-18 h. inhibition, % at 10 µM. 3.8% of 220,000 active;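 active = compounds that reduced the stress-induced luciferase reporter signal by more than about 70% of percent inhibition, limit read from the data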;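 note: 0% = tunicamycin plus vehicle and 100% = wells without tunicamycin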
Arbovirus anti = blocks arbovirus infection; inhibition, % at 10 µM; arbovirus infection cell-based antiviral screen; 0.37% of 200,000 active; in the data active = inhibition above about 30%
Starred values were filed as active, the others as inactive; nt = not tested or not shown. A selection: hits, their analogues and other compounds. The true share with any hit is near 12%.

SMILES	Lmaj promast	WT yeast gro inh	CHOP inh	Arbovirus anti
COc1ccc(C(=O)/C=C/c2ccccc2)c(O)c1	75.0*	20.7	-51.6	-6.2
Cc1cnc(NC(=O)[C@H](C)N2C(=O)C3CCCCC3C2=O)s1 (some centres undefined)	-4.9	-2.0	-13.7	26.0
O=C1CN(C(=O)c2ccc(Br)o2)C(c2ccc(F)cc2)c2cc(F)ccc2N1 (centres undefined)	95.2*	-6.9	47.0	-1.0
COCCN1CCCC(CNCc2cn(C)nc2-c2ccc(Oc3ccccc3)cc2)C1 (centres undefined)	95.3*	8.5	-31.9	-35.2
Nc1cc(OC(=O)c2cccs2)nn1S(=O)(=O)c1ccccc1	-5.0	-8.0	42.7	-3.5
Cc1cccc(NC(=O)[C@H](Cc2ccccc2)NC(=O)OCc2ccccc2)c1	70.8*	19.8	17.0	3.4
Clc1ccsc1-c1ccc2ccccc2n1	-0.4	-7.7	89.5*	0.8
COC(=O)c1cnc(N2CCCN(S(=O)(=O)c3ccc(C(F)(F)F)cc3)CC2)nc1C(F)(F)F	nt	nt	16.4	nt
CCN(CC(=O)NC1CCS(=O)(=O)C1)S(=O)(=O)c1ccc2ccccc2c1 (centres undefined)	-5.3	-2.0	22.0	7.4
CC(=O)Nc1ccc(Nc2cc(C)nc3c(-c4ccc(Cl)cc4)c(C)nn23)cc1	93.3*	14.3	84.3*	-4.5
CC(C)OC(=O)/C(=C/c1ccc2c(c1)c1ccccc1n2C)NC(=O)c1ccccc1	40.3	5.9	-28.4	1.1
Cc1ccc(N(CC(O)Cn2nc(C)cc2C)S(=O)(=O)c2ccc3ccccc3c2)cc1 (centres undefined)	75.8*	33.7	35.4	-8.0
COc1ccc(N2C(=O)CC(S/C(N)=N/N=C/c3ccnc4ccccc34)C2=O)cc1 (centres undefined)	-10.9	0.2	14.9	-10.2
COc1cc(NC(=O)C2=C(N3CCOCC3)/C(=C\c3ccc(N(C)C)cc3)CCC2)cc(OC)c1OC	98.0*	-1.6	3.5	-16.5
Cc1ccc(S(=O)(=O)Nc2ncc(C(F)(F)F)cc2Cl)cc1	-1.1	-2.3	-2.9	-2.1
Cc1ccc(N(C(=O)Nc2ccccc2)C2=NCC(C)S2)cc1 (centres undefined)	21.4	5.3	53.0	-1.0
CCN(CC)CCOC(=O)C1(c2ccccc2)CCOCC1	73.0*	-9.2	6.0	3.0
CCC(c1nnc(SCC(=O)NCCc2ccc(Cl)cc2Cl)o1)N(C)C (centres undefined)	-2.1	3.6	5.5	2.0
C/C(C/C(C)=C1/SC(=S)NC1=O)=C1\SC(=S)NC1=O	-10.9	-5.6	6.1	32.7*
O=C(NNC(=O)c1cccc(S(=O)(=O)N2CCN(c3ccccc3)CC2)c1)c1ccc(Cl)cc1	-7.9	-10.5	83.0*	-27.1
Cc1[nH]c2ccccc2c1C(=O)COC(=O)CCS(=O)(=O)c1ccccc1Cl	60.2*	8.0	-0.7	-7.3
Cc1cc(NS(=O)(=O)c2ccc(NC(=O)c3cc(-c4ccccc4Cl)nc4ccccc34)cc2)no1	59.6*	11.6	13.2	5.5
Clc1ccc(OCCOCCN2CCc3ccccc3C2)c(Cl)c1	88.0*	69.9*	9.1	-21.4
Cc1ccccc1C(=O)NCCN1CCOCC1	5.0	-6.0	-3.4	-3.4
Cc1ccc(NC(=S)N2CCN(C(=O)C3CCCO3)CC2)cc1 (centres undefined)	-1.3	3.3	-13.4	11.4
SMILES	Lmaj promast	WT yeast gro inh	CHOP inh	Arbovirus anti
Cc1ccc2nc(C)c(C(=O)NN=C3CCN(C)CC3)n2c1	-7.5	1.6	11.7	-5.7
O=C(Nc1nc(-c2cc3ccccc3o2)cs1)c1ccc(S(=O)(=O)N2CCCC2)cc1	22.8	-1.2	59.7	0.7
Cc1nc(N/N=C/c2ccccn2)sc1C	3.5	47.5	86.3*	-31.9
CC1(C)OC(C)(C)/C(=C/Nc2ccccc2)C1=O	-8.6	7.5	-5.3	-3.3
CCCCn1nnc(NC(=O)c2ccc(-c3ccccc3[N+](=O)[O-])o2)n1	16.7	1.7	35.1	-2.9
O=C(O)c1ccc(COc2ccc3ccccc3c2/C=C2/NC(=O)N(Cc3ccc(F)cc3)C2=O)cc1	-2.1	-21.7	68.0	47.7*
NC(=O)COC(=O)CC12CC3CC(CC(Br)(C3)C1)C2	-4.3	0.7	18.8	-1.0
CN1C(=CC=C2C=C(I)C(=O)C(I)=C2)C(C)(C)c2ccccc21	nt	nt	35.1	nt
COc1ccccc1N1CCN(Cc2nc(N)nc(Nc3ccc(C)c(Cl)c3)n2)CC1	12.0	21.1	76.4*	-10.1
COc1ccc(-c2nc3ccccc3c(=O)n2CCOc2cccc(C)c2C)cc1	29.1	-1.1	19.3	15.1
CCN(Cc1ccccc1)S(=O)(=O)c1cc(C(=O)NC2CCCCCC2)ccc1OC	95.1*	2.0	0.8	-14.0
COc1cc(OC)cc(C2=NCCN2)c1	-5.5	-0.7	6.0	2.9
CCC(CC)C(=O)OCC(=O)NC12CC3CC(CC(C3)C1)C2	-4.2	-16.3	33.3	-0.5
COc1ccc(NC2=CC(=O)CC(c3ccccc3)C2)cc1 (centres undefined)	-7.4	20.6	-15.9	-7.3
O=C(c1cc([N+](=O)[O-])cc([N+](=O)[O-])c1)N1CCOCC1	1.9	-6.2	-6.8	-2.1
O=S(=O)(NC12CC3CC(CC(C3)C1)C2)c1ccc(F)cc1	0.7	17.8	72.0*	3.4
O=C(NCc1n[nH]c(=S)n1-c1ccc(Br)cc1)c1ccc(S(=O)(=O)N2CCOCC2)cc1	-5.6	5.9	4.2	1.1
COc1cc(CNCCO)cc(Br)c1OCc1ccccc1	97.1*	35.6	10.2	-31.3
Cc1cccc(Oc2ccc(NC(=O)c3ccccc3C(=O)O)cc2)c1C	-2.9	-17.4	7.8	26.1
COc1ccc(Br)cc1CN(C)CC(=O)Nc1c(Cl)cccc1Cl	6.0	28.9	49.1	30.4*
COc1ccc(/C=N/NC(=O)CNC(=O)C2COc3ccccc3O2)cc1OC (centres undefined)	-2.0	-3.1	7.6	1.6
O=C1CC(c2ccco2)CC(O)=C1C=Nc1ccc(Br)cc1 (centres undefined)	-4.0	-1.4	87.4*	-19.3
CC(NCc1ccc(S(N)(=O)=O)cc1)C(=O)N1c2ccccc2CC1C (centres undefined)	nt	nt	-6.1	nt
CC(C)(C)C(=O)NCCN1C(=O)S/C(=C\c2ccc([N+](=O)[O-])cc2)C1=O	56.8*	-24.6	11.5	-0.3
COc1ccc(/C=C/C(=O)c2cc(Br)ccc2OC(=O)c2ccco2)cc1OC	78.6*	65.0*	-93.0	-30.8
SMILES	Lmaj promast	WT yeast gro inh	CHOP inh	Arbovirus anti
COc1ccc2cc(C)c(SCC(=O)Nc3cc(C)on3)nc2c1	-2.8	-7.7	84.2*	-3.8
N/N=c1\sc2ccccc2n1-c1ccccc1	-2.9	29.1	36.1	0.1
N#C/C(=C\c1c(F)cccc1Cl)S(=O)(=O)c1ccccn1	nt	nt	3.2	nt
O=c1[nH]c(Nc2ccc(F)cc2)cc2ccccc12	46.4	8.3	57.8	-0.7
CCCc1nc(SCC(=O)c2ccc(F)cc2)c2ccccc2n1	18.3	38.5	19.4	15.0
COC(c1ccccc1)c1nnc(CCC(=O)NCCC(C)C)o1 (centres undefined)	-6.1	15.6	0.6	3.2
COc1cc(NC(=O)Cn2ncc(Cl)c(Cl)c2=O)c(C)cc1[N+](=O)[O-]	89.4*	-2.4	108.6*	-36.1
O=C(CCCN1C(=O)c2cccnc2C1=O)Nc1ccc(Br)cc1	-12.4	5.4	11.7	11.5

From PubChem
